The structures appear in SMILES notation. Inconclusive results are not listed. Entries that show only a call come without a potency. Calls of active or inactive are those of the source. The call rests on the fitted dose curve; in most records, active means well fitted cell-killing curve with a large enough effect in the repeat runs; inconclusive means weak or mixed curves, or effect the other way; inactive means no such curve, though single readings can be large or run the other way. Non-standard residues stand in square brackets, D forms with d. Residues, ends and D or L forms follow the SMILES beside them. pGlu = O=C1CC[C@@H](C(=O)O)N1; Thz = O=C(O)[C@@H]1CSCN1
Potency means the concentration at half of the fitted maximal effect.

The nature of this assay: qHTS assay to identify small molecule antagonists of the glucocorticoid receptor (GR) signaling pathway - cell viability counter screen (AID 720693). Further: nearly all actives have a fitted effect of over 55% in size. The following applies: GR-bla HeLa viability, CellTiter-Glo luminescence, 18 h, with 5 nM dexamethasone present; series mostly up to 58.5 µM. (Quantitative high-throughput screening tests each substance at several concentrations.)
In the case of `CCCCCCCCCCCC(=O)OC[C@@H](O)C1OC[C@H](O)[C@H]1O` (some centres undefined), the Potency result was “inactive”.
`CN(C)c1ccc(C(=C2C=CC(=[N+](C)C)C=C2)c2c(O)c(S(=O)(=O)[O-])cc3cc(S(=O)(=O)O)ccc23)cc1`: the Potency entry is “inactive”.
Next, `CNc1cc(OC)c(C(=O)N[C@H]2CCN(Cc3ccccc3)[C@H]2C)cc1Cl`: “inactive”; `O=C(O)c1cccc(/C=C2/C[C@@H]3[C@@H](/C=C/[C@@H](O)C4CCCCC4)[C@H](O)C[C@@H]3O2)c1`: “inactive”.
Next, `NCCCNCCCCNC(=O)C(O)NC(=O)CCCCCCN=C(N)N` (centres undefined): “inactive”; `C=C[C@]1(C)C[C@@H](OC(=O)CSCCN(CC)CC)[C@]2(C)[C@H](C)CC[C@]3(CCC(=O)[C@H]32)[C@@H](C)[C@@H]1O`: “inactive”.
Then `CC(O)[C@@H]1NC(=O)[C@H](Cc2ccccc2)NC(=O)[C@H](C(C)O)NC(=O)[C@H](CCCCN)NC(=O)[C@H](Cc2c[nH]c3ccccc23)NC(=O)[C@H](Cc2ccccc2)NC(=O)[C@H](Cc2ccccc2)NC(=O)[C@H](CC(N)=O)NC(=O)[C@H](CCCCN)NC(=O)[C@@H](NC(=O)CNC(=O)[C@H](C)N)CSSC[C@@H](C(=O)O)NC(=O)[C@H](CO)NC1=O` (some centres undefined), with “inactive”.
For `O=C(CO)[C@@H](O)[C@H](O)[C@@H](O)C(=O)O`, the Potency entry was “inactive”.
Then `O=C(O)[C@H]1/C(=C/CO)O[C@@H]2CC(=O)N21`, with “inactive”.
Then `CN(C)CCCN1c2ccccc2C(C)(C)c2ccccc21`, with “inactive”.
Then `NCCC(=O)[N-][C@@H](Cc1cnc[nH]1)C(=O)O.[Zn]`, with “inactive”; and `Cc1cc2nc3c(=O)[nH]c(=O)nc-3n(C[C@H](O)[C@H](O)[C@H](O)COP(=O)(O)OP(=O)(O)OC[C@H]3O[C@@H](n4cnc5c(N)ncnc54)[C@H](O)[C@@H]3O)c2cc1C`, with “inactive”.
`C[N@+]12CCCC[C@@H]1CCC(=C(c1cccs1)c1cccs1)C2`: the Potency result was “inactive”.
Next, `CCCCC/C=C\C/C=C\C/C=C\CCCCC(=O)O`: “inactive”; `COc1ccc(/C=C/C(=O)OCCC(C)C)cc1`: “inactive”; `CC(=O)[C@@]1(O)CC[C@H]2[C@@H]3C=C(Cl)C4=CC(=O)[C@@H]5C[C@@H]5[C@]4(C)[C@H]3CC[C@@]21C`: “inactive”.
Next, `O=C1CC[C@@H](C(=O)N2CSC[C@H]2C(=O)O)N1` ([pGlu]-[Thz]-OH): “inactive”; `CCCc1ccc(C(=O)O)cc1`: “inactive”; `CCOc1cc(-c2nccc3cc(OC)c(OC)cc23)cc(OCC)c1OCC`: “inactive”.
Then `CCCCCCCCCCCCCCCC(=O)O[C@@H]1[C@@H](O)[C@@H](O)[C@@H]([C@H](NC(=O)[C@@H]2C[C@@H](CCC)CN2C)[C@H](C)Cl)O[C@@H]1SC`, with “inactive”; and `OCCN1CCN(CC/C=C2/c3ccccc3Sc3ccc(Cl)cc32)CC1`, with “inactive”; and `CCC(Cc1c(I)cc(I)c(O)c1I)C(=O)O` (centres undefined), with “inactive”.
As for `C=C[C@]1(C)C[C@@H](OC(=O)CSC(C)(C)CNC(=O)[C@H](N)C(C)C)[C@]2(C)[C@H](C)CC[C@]3(CCC(=O)[C@H]32)[C@@H](C)[C@@H]1O`, the Potency result was “inactive”.
Next, `C[C@H]1C[C@H]2[C@@H]3CCC4=CC(=O)C=C[C@]4(C)[C@@]3(F)[C@@H](O)C[C@]2(C)[C@@]1(O)C(=O)CCl`: “inactive”.
Then `CN=C1C=CC(=C(c2ccc(N(C)C)cc2)c2ccc(N(C)C)cc2)C=C1`, with 7.56 µM (active); and `CC(=O)O[C@H]1C(=O)[C@@]2(C)[C@H]([C@H](OC(=O)c3ccccc3)[C@]3(O)C[C@H](OC(=O)[C@H](O)[C@@H](NC(=O)c4ccccc4)c4ccccc4)C(C)=C1C3(C)C)[C@]1(OC(C)=O)CO[C@@H]1C[C@@H]2O`, with “inactive”; and `CC1(O)CCC(C(C)(C)O)CC1` (centres undefined), with “inactive”.
Then `CCOC(=O)COc1ccc2c(C)c(CCN(CC)CC)c(=O)oc2c1`, with “inactive”.
With `N[C@H](CCC(=O)O)C(=O)O`, the Potency entry is “inactive”.
Next, `CCN(CC)CCOc1ccccc1OC`: “inactive”; `CC(C)C[C@H](NC(=O)[C@@H](Cc1c[nH]c2ccccc12)NC(=O)[C@H](Cc1ccc(O)cc1)NC(=O)[C@H](CO)NC(=O)[C@H](Cc1c[nH]c2ccccc12)NC(=O)[C@H](Cc1cnc[nH]1)NC(=O)[C@@H]1CCC(=O)N1)C(=O)N[C@@H](CCCN=C(N)N)C(=O)N1CCC[C@@H]1C(=O)NCC(N)=O`: “inactive”; `CCCCCCCCCCCCCC[n+]1ccc(C)cc1`: 21.3 µM (active).
For the compound `[O]=[Bi][O][Bi]=[O]`, the Potency result was “inactive”.
Next, `CC1(C)S[C@@H]2[C@H](NC(=O)[C@H](N)c3ccccc3)C(=O)N2[C@H]1C(=O)OCOC(=O)[C@@H]1N2C(=O)C[C@H]2S(=O)(=O)C1(C)C`: “inactive”.

The values above are taken from PubChem BioAssay (Tox21).
